These results are taken from PubChem BioAssay (NCI).

This is part of a sample that, as a whole, favours compounds with a hit. Of some 83,000 tested, about 20% had one in any assay.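 Activity criterion: percent growth below 10, measured after cells in 96-well plates were exposed to a single compound concentration for 48 hours.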 A number with no mark means an inactive call. The source made the active and inactive calls.

What all share (experiment): NCI-60 one-dose screen, 48 h (100 = growth as untreated, 0 = no growth, -100 = all killed)
In one experiment the test system is SK-MEL-2 melanoma. Particulars: 10 µM unless noted.
Another experiment concerns EKVX NSCLC. Conditions: 10 µM unless noted.
The test system of a further experiment is SN12C renal. Particulars: 10 µM unless noted.
The subject of the next experiment is UO-31 renal. Particulars: 10 µM unless noted.
A further experiment deals with TK-10 renal. Conditions: 10 µM unless noted.
The next experiment deals with ACHN renal. Conditions: 10 µM unless noted.
Another experiment relates to CAKI-1 renal. Particulars: 10 µM unless noted.
In a further experiment the test system is A498 renal. Particulars: 10 µM unless noted.
The next experiment concerns CCRF-CEM leukemia. Conditions: 10 µM unless noted.
In another experiment the test system is MOLT-4 leukemia. Particulars: 10 µM unless noted.
The subject of another experiment is SR leukemia. Particulars: 10 µM unless noted.
The test system of the next experiment is RPMI-8226 leukemia. Conditions: 10 µM unless noted.
For another experiment, the system named is OVCAR-8 ovarian. Particulars: 10 µM unless noted.
Another experiment concerns OVCAR-5 ovarian. Particulars: 10 µM unless noted.
In a further experiment the test system is SK-OV-3 ovarian. Conditions: 10 µM unless noted.
The subject of another experiment is IGROV1 ovarian. Conditions: 10 µM unless noted.
A further experiment concerns OVCAR-3 ovarian. Conditions: 10 µM unless noted.
The next experiment relates to HS 578T breast. Conditions: 10 µM unless noted.
A further experiment deals with NCI/ADR-RES ovarian. Conditions: 10 µM unless noted.
The test system of a further experiment is OVCAR-4 ovarian. Particulars: 10 µM.

Turning to `CC(=O)O.CC(=O)O.O.[Fe]`, the growth with SK-MEL-2 melanoma was 109%; in the experiment on EKVX NSCLC, 147%; in the experiment with SN12C renal, 95.2%; with UO-31 renal it was 89%; in the experiment on TK-10 renal, 105%; in the experiment on ACHN renal, 107%. In addition, the growth is 130% in the experiment on CAKI-1 renal; 89.8% with A498 renal; 131% in the experiment with CCRF-CEM leukemia; 116% in the experiment with MOLT-4 leukemia; 124% in the experiment with SR leukemia; 135% in the experiment with RPMI-8226 leukemia. Moreover, the growth in the experiment on OVCAR-8 ovarian is 99.1%; in the experiment with OVCAR-5 ovarian it was 105%; with SK-OV-3 ovarian it was 94.1%; with IGROV1 ovarian it was 106%; in the experiment on OVCAR-3 ovarian, 108%; in the experiment with HS 578T breast, 93.2%. The growth in the experiment on NCI/ADR-RES ovarian is 102%.
Consider `COc1ccc(/C=C/C=C\C(=O)c2ccc(-n3ccnc3)cc2)cc1`, for which the growth in the experiment with SK-MEL-2 melanoma was 108%; in the experiment with EKVX NSCLC it was 96.6%; with SN12C renal it was 90.7%; in the experiment on UO-31 renal, 73.9%; with TK-10 renal it was 96.3%; with ACHN renal, 94.4%. Also, the growth is 90.9% in the experiment with CAKI-1 renal; 73.3% in the experiment on A498 renal; 80.2% in the experiment with CCRF-CEM leukemia; 75% with MOLT-4 leukemia; 82.1% in the experiment with SR leukemia; 71.5% in the experiment on RPMI-8226 leukemia. Moreover, the growth is 86.4% in the experiment on OVCAR-8 ovarian; 103% in the experiment on OVCAR-5 ovarian; 97% with SK-OV-3 ovarian; 93.5% in the experiment with IGROV1 ovarian; 96.7% in the experiment on OVCAR-3 ovarian; 91.1% with HS 578T breast. Moreover, in the experiment with NCI/ADR-RES ovarian, the growth is 104%.
Consider `O=S(=O)(/N=c1/n(-c2ccccc2)nc2n1CCN2C1=NCCN1)c1ccc(-c2ccccc2)cc1`, for which the growth is 115% in the experiment on SK-MEL-2 melanoma; 95.9% with EKVX NSCLC; 93.6% with SN12C renal; 84.4% in the experiment with UO-31 renal; 108% in the experiment on TK-10 renal; 101% in the experiment with ACHN renal. For the same compound, the growth is 92% in the experiment on CAKI-1 renal; 82.9% in the experiment with A498 renal; 94.7% in the experiment with CCRF-CEM leukemia; 95.1% with MOLT-4 leukemia; 67.4% in the experiment on SR leukemia; 96.8% in the experiment with RPMI-8226 leukemia. The growth in the experiment with OVCAR-8 ovarian was 103%; in the experiment with OVCAR-5 ovarian, 96.6%; in the experiment with SK-OV-3 ovarian it was 100%; with IGROV1 ovarian, 95.4%; in the experiment on OVCAR-3 ovarian, 101%; in the experiment on HS 578T breast it was 93.4%. For the same compound, the growth in the experiment with NCI/ADR-RES ovarian was 104%.
In the case of `O=C1CC(c2ccc3c(c2)OCO3)Nc2ccccc21` (stereo not drawn), the growth in the experiment on SK-MEL-2 melanoma was 40.1%; with EKVX NSCLC, 48.1%; with SN12C renal, 34.4%; with UO-31 renal, 43.9%; in the experiment with TK-10 renal, 40.1%; in the experiment with ACHN renal, 46.9%. In addition, the growth is 33.9% in the experiment with CAKI-1 renal; -11.2% (active) with A498 renal; 10.8% in the experiment on CCRF-CEM leukemia; 62.7% with MOLT-4 leukemia; 19% in the experiment on SR leukemia; 15.4% in the experiment on RPMI-8226 leukemia. The growth is 22.3% in the experiment with OVCAR-8 ovarian; 54.3% in the experiment on OVCAR-5 ovarian; 51.7% in the experiment on OVCAR-4 ovarian; 53.5% in the experiment with IGROV1 ovarian; -19.5% (active) in the experiment on OVCAR-3 ovarian; 20.2% in the experiment with HS 578T breast. In addition, in the experiment on NCI/ADR-RES ovarian, the growth was 1.78% (active).
On to `CCOc1cc(/C=N\NC(=O)N/N=C/c2ccc(O)c(OCC)c2)ccc1O`, for which the growth was 49.8% with SK-MEL-2 melanoma; 60.6% in the experiment with EKVX NSCLC; 51.3% with SN12C renal; 59.1% in the experiment with UO-31 renal; 34.3% in the experiment with TK-10 renal; 45.6% with ACHN renal. The growth in the experiment with CAKI-1 renal is 37.9%; in the experiment with A498 renal, 72.6%; in the experiment on CCRF-CEM leukemia it was 16.5%; with MOLT-4 leukemia, 31.1%; in the experiment on SR leukemia, 12.2%; in the experiment with RPMI-8226 leukemia it was 32.8%. For the same compound, the growth in the experiment with OVCAR-8 ovarian is 52%; in the experiment with OVCAR-5 ovarian, 66.8%; in the experiment with SK-OV-3 ovarian it was 16.2%; in the experiment on IGROV1 ovarian, 59.4%; with OVCAR-3 ovarian it was -34.7% (active); with HS 578T breast, -2.98% (active). Further, the growth with NCI/ADR-RES ovarian was 51.6%.
With `CCN(CC)c1ccc2cc(C(Nc3ccc(Br)c(C(F)(F)F)c3)c3nnnn3C(C)(C)C)c(=O)oc2c1` (stereo not drawn), the growth is 89.9% in the experiment on SK-MEL-2 melanoma; 87.7% in the experiment on EKVX NSCLC; 90.4% with SN12C renal; 74% in the experiment on UO-31 renal; 83.9% in the experiment on TK-10 renal; 99.1% with ACHN renal. Further, the growth in the experiment on CAKI-1 renal was 85%; with A498 renal it was 67.6%; in the experiment on CCRF-CEM leukemia, 92.1%; with MOLT-4 leukemia it was 69.6%; in the experiment with SR leukemia it was 98.8%; with RPMI-8226 leukemia it was 87.1%. In addition, the growth in the experiment with OVCAR-8 ovarian is 91.5%; with OVCAR-5 ovarian, 92%; in the experiment on SK-OV-3 ovarian, 84.7%; in the experiment on IGROV1 ovarian it was 106%; in the experiment on OVCAR-3 ovarian, 104%; in the experiment with HS 578T breast it was 79.6%. The growth in the experiment with NCI/ADR-RES ovarian is 93.8%.
With `Cc1nc(Cl)cc(N(c2cc(Cl)nc(C)n2)c2ncc(C(=O)Nc3c(C)cccc3Cl)s2)n1`, the growth is 87.4% with SK-MEL-2 melanoma; 84.7% with EKVX NSCLC; 37.5% in the experiment with SN12C renal; 24.8% in the experiment on UO-31 renal; 36.7% in the experiment on TK-10 renal; 14.1% in the experiment on ACHN renal. The growth in the experiment with CAKI-1 renal is 4% (active); in the experiment on A498 renal, 35.6%; in the experiment on CCRF-CEM leukemia, 53.7%; in the experiment with MOLT-4 leukemia, 40.6%; with SR leukemia, 86.9%; in the experiment on RPMI-8226 leukemia it was 50.8%. Further, the growth in the experiment with OVCAR-8 ovarian is 63.1%; in the experiment with OVCAR-5 ovarian, 38.5%; in the experiment with SK-OV-3 ovarian, 39.8%; with IGROV1 ovarian, -22% (active); with OVCAR-3 ovarian it was 49.9%; in the experiment on HS 578T breast, -1.46% (active). Further, the growth with NCI/ADR-RES ovarian is 59.3%.
